# Laboratory results from PubChem BioAssay AID1159580 (chemical genetic matrix, 2015).
# Out of some 5,500 compounds screened, about 2,000 (36%) were called active. Another 18% or so got no clear call; they are omitted. Some of the results follow. Values without a mark were called inactive. No stated cut-off is given here; in the data, active means normalized growth mostly below about 0.91 (no sharp cut-off); inconclusive means no clear call, values can overlap the other calls; inactive means mostly above about 0.92.
# Test: chemical genetic growth profiling, strain panel (AID 1159580);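 further: tested at 20 µM; growth read once vehicle control cultures reached saturation at 30 °C; 1 = growth at the plate median or of vehicle wells; lower values mean less growth of the strain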
# Settings: growth OD
structure (smiles),measurement,setting,value
CC1(C)C=Cc2cc3ccc(=O)oc3cc2O1,normalized growth,"S. cerevisiae deletion strains, locus YJR066W, strain TOR1, hits give low values",0.793 (active)
same,normalized growth,"S. cerevisiae deletion strains, locus YJR075W, strain HOC1, hits give low values",0.941
same,normalized growth,"S. cerevisiae deletion strains, locus YKL009W, strain mrt4, hits give low values",0.921
same,normalized growth,"S. cerevisiae deletion strains, locus YKL068W, hits give low values",0.966
same,normalized growth,"S. cerevisiae deletion strains, locus YKL085W, strain MDH1 (second series), hits give low values",0.973
same,normalized growth,"S. cerevisiae deletion strains, locus YKL085W, strain MDH1, hits give low values",0.973
same,normalized growth,"S. cerevisiae deletion strains, locus YKL160W, strain elf1, hits give low values",0.909
same,normalized growth,"S. cerevisiae deletion strains, locus YKR001C, strain vps1, hits give low values",0.907
same,normalized growth,"S. cerevisiae deletion strains, locus YKR026C, strain gcn3, hits give low values",0.942
same,normalized growth,"S. cerevisiae deletion strains, locus YKR091W, strain srl3, hits give low values",0.924 (active)
same,normalized growth,"S. cerevisiae deletion strains, locus YLL001W, strain dnm1, hits give low values",0.876 (active)
same,normalized growth,"S. cerevisiae deletion strains, locus YLL026W, hits give low values",0.934
same,normalized growth,"S. cerevisiae deletion strains, locus YLL041C, strain sdh2, hits give low values",0.937
same,normalized growth,"S. cerevisiae deletion strains, locus YLR027C, strain aat2, hits give low values",0.942
same,normalized growth,"S. cerevisiae deletion strains, locus YLR039C, strain RIC1, hits give low values",0.91
same,normalized growth,"S. cerevisiae deletion strains, locus YLR058C, strain SHM2, hits give low values",0.965
same,normalized growth,"S. cerevisiae deletion strains, locus YLR102C, strain apc9, hits give low values",0.969
same,normalized growth,"S. cerevisiae deletion strains, locus YLR113W, strain HOG1, hits give low values",0.729 (active)
same,normalized growth,"S. cerevisiae deletion strains, locus YLR221C, strain rsa3, hits give low values",0.93
same,normalized growth,"S. cerevisiae deletion strains, locus YLR258W, strain gsy2, hits give low values",0.895 (active)
same,normalized growth,"S. cerevisiae deletion strains, locus YLR262C, strain YPT6 (second series), hits give low values",0.815 (active)
same,normalized growth,"S. cerevisiae deletion strains, locus YLR268W, strain sec22, hits give low values",0.985
same,normalized growth,"S. cerevisiae deletion strains, locus YLR320W, strain mms22, hits give low values",0.891
same,normalized growth,"S. cerevisiae deletion strains, locus YLR330W, strain CHS5, hits give low values",0.984
same,normalized growth,"S. cerevisiae deletion strains, locus YLR342W, strain FKS1 (second series), hits give low values",0.87
same,normalized growth,"S. cerevisiae deletion strains, locus YLR342W, strain FKS1, hits give low values",0.909 (active)
same,normalized growth,"S. cerevisiae deletion strains, locus YLR357W, strain rsc2, hits give low values",0.979
same,normalized growth,"S. cerevisiae deletion strains, locus YLR370C, strain arc18, hits give low values",0.873 (active)
same,normalized growth,"S. cerevisiae deletion strains, locus YLR371W, strain rom2, hits give low values",0.906 (active)
same,normalized growth,"S. cerevisiae deletion strains, locus YLR384C, strain iki3, hits give low values",0.948
same,normalized growth,"S. cerevisiae deletion strains, locus YLR418C, strain cdc73, hits give low values",0.851
same,normalized growth,"S. cerevisiae deletion strains, locus YML016C, strain PPZ1, hits give low values",0.986
same,normalized growth,"S. cerevisiae deletion strains, locus YML032C, strain rad52, hits give low values",0.923
same,normalized growth,"S. cerevisiae deletion strains, locus YML120C, strain ndi1, hits give low values",0.85 (active)
same,normalized growth,"S. cerevisiae deletion strains, locus YML124C, strain tub3, hits give low values",0.96
same,normalized growth,"S. cerevisiae deletion strains, locus YMR058W, strain fet3, hits give low values",0.925
same,normalized growth,"S. cerevisiae deletion strains, locus YMR078C, strain ctf18, hits give low values",0.95
same,normalized growth,"S. cerevisiae deletion strains, locus YMR125W, strain sto1, hits give low values",0.999
same,normalized growth,"S. cerevisiae deletion strains, locus YMR129W, hits give low values",0.923 (active)
same,normalized growth,"S. cerevisiae deletion strains, locus YMR205C, strain PFK2, hits give low values",0.923
same,normalized growth,"S. cerevisiae deletion strains, locus YMR223W, strain ubp8, hits give low values",0.908
same,normalized growth,"S. cerevisiae deletion strains, locus YMR231W, strain pep5, hits give low values",0.976
same,normalized growth,"S. cerevisiae deletion strains, locus YMR263W, strain SAP30, hits give low values",0.977
same,normalized growth,"S. cerevisiae deletion strains, locus YMR307W, strain GAS1, hits give low values",1.06
same,normalized growth,"S. cerevisiae deletion strains, locus YNL067W, strain RPL9B, hits give low values",0.957
same,normalized growth,"S. cerevisiae deletion strains, locus YNL071W, strain lat1, hits give low values",0.863 (active)
same,normalized growth,"S. cerevisiae deletion strains, locus YNL128W, strain TEP1, hits give low values",1
same,normalized growth,"S. cerevisiae deletion strains, locus YNL183C, strain NPR1, hits give low values",0.843
same,normalized growth,"S. cerevisiae deletion strains, locus YNL209W, strain ssb2, hits give low values",0.923 (active)
same,normalized growth,"S. cerevisiae deletion strains, locus YNL233W, strain BNI4, hits give low values",0.941
same,normalized growth,"S. cerevisiae deletion strains, locus YNL248C, strain rpa49, hits give low values",0.916
same,normalized growth,"S. cerevisiae deletion strains, locus YNL250W, strain rad50, hits give low values",0.965
same,normalized growth,"S. cerevisiae deletion strains, locus YNL271C, strain bni1, hits give low values",0.958
same,normalized growth,"S. cerevisiae deletion strains, locus YNL298W, strain CLA4, hits give low values",0.97
same,normalized growth,"S. cerevisiae deletion strains, locus YNL307C, strain MCK1, hits give low values",0.943
same,normalized growth,"S. cerevisiae deletion strains, locus YNL322C, strain KRE1 (second series), hits give low values",0.917
same,normalized growth,"S. cerevisiae deletion strains, locus YNR049C, strain mso1, hits give low values",0.925
same,normalized growth,"S. cerevisiae deletion strains, locus YNR052C, strain pop2, hits give low values",0.971
same,normalized growth,"S. cerevisiae deletion strains, locus YOL006C, strain TOP1, hits give low values",0.75
same,normalized growth,"S. cerevisiae deletion strains, locus YOL012C, strain htz1",0.855
same,normalized growth,"S. cerevisiae deletion strains, locus YOL147C, strain pex11, hits give low values",0.964
same,normalized growth,"S. cerevisiae deletion strains, locus YOR001W, strain rrp6, hits give low values",0.895
same,normalized growth,"S. cerevisiae deletion strains, locus YOR061W, strain CKA2, hits give low values",1
same,normalized growth,"S. cerevisiae deletion strains, locus YOR069W, strain VPS5, hits give low values",0.99
same,normalized growth,"S. cerevisiae deletion strains, locus YOR070C, strain gyp1, hits give low values",0.981
same,normalized growth,"S. cerevisiae deletion strains, locus YOR080W, strain dia2, hits give low values",0.964
same,normalized growth,"S. cerevisiae deletion strains, locus YOR083W, strain WHI5, hits give low values",0.844 (active)
same,normalized growth,"S. cerevisiae deletion strains, locus YOR106W, strain vam3, hits give low values",0.821 (active)
same,normalized growth,"S. cerevisiae deletion strains, locus YOR136W, strain idh2, hits give low values",0.968
same,normalized growth,"S. cerevisiae deletion strains, locus YOR144C, strain elg1, hits give low values",0.972
same,normalized growth,"S. cerevisiae deletion strains, locus YOR184W, strain ser1, hits give low values",0.892
same,normalized growth,"S. cerevisiae deletion strains, locus YOR231W, strain MKK1, hits give low values",0.857 (active)
same,normalized growth,"S. cerevisiae deletion strains, locus YOR265W, strain rbl2, hits give low values",0.935
same,normalized growth,"S. cerevisiae deletion strains, locus YOR270C, strain vph1, hits give low values",0.731 (active)
same,normalized growth,"S. cerevisiae deletion strains, locus YOR290C, strain snf2, hits give low values",0.783 (active)
same,normalized growth,"S. cerevisiae deletion strains, locus YOR316C, strain cot1, hits give low values",0.978
same,normalized growth,"S. cerevisiae deletion strains, locus YPL051W, strain arl3, hits give low values",0.906 (active)
same,normalized growth,"S. cerevisiae deletion strains, locus YPL055C, strain LGE1, hits give low values",0.951
same,normalized growth,"S. cerevisiae deletion strains, locus YPL078C, strain atp4, hits give low values",0.82 (active)
same,normalized growth,"S. cerevisiae deletion strains, locus YPL106C, strain sse1, hits give low values",0.843 (active)
same,normalized growth,"S. cerevisiae deletion strains, locus YPL240C, strain hsp82, hits give low values",0.936
same,normalized growth,"S. cerevisiae deletion strains, locus YPL256C, strain CLN2, hits give low values",0.776 (active)
same,normalized growth,"S. cerevisiae deletion strains, locus YPR119W, strain clb2, hits give low values",0.953
same,normalized growth,"S. cerevisiae deletion strains, locus YPR141C, strain kar3, hits give low values",0.957
same,normalized growth,"S. cerevisiae deletion strains, locus YPR163C, strain tif3, hits give low values",0.983
same,normalized growth,"S. cerevisiae deletion strains, locus YPR167C, strain met16, hits give low values",0.948
same,normalized growth,"S. cerevisiae deletion strains, strain wtn01, hits give low values",0.927
same,normalized growth,"S. cerevisiae strains, strain wild type, hits give low values",0.974
